Measured values as given in PubChem BioAssay (Tox21).
A number with no mark means an inactive call. Records with an inconclusive call do not appear. A call without a number means that no potency is given here. Calls of active or inactive are those of the source. Unless noted, calls come from the whole dose curve; as a rule, active = well fitted curve in the direction sought with a large enough effect in the repeat runs; inconclusive = weak or mixed curves; inactive = no such curve, though single readings can be large; an effect the other way counts as inactive or inconclusive.

Key:
[1] = qHTS assay for small molecule agonists of the p53 signaling pathway (AID 651631; calls by dose curve; note: nearly all actives have a fitted effect of over 15% in size; note: potency is the fitted concentration of half-maximal effect)
In short: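 HCT-116 cells carrying a beta-lactamase reporter under p53 response elements were dosed with compound for 16 h at 37 °C. LiveBLAzer B/G FRET substrate was then added for 2 h at room temperature, and fluorescence intensity was read to detect pathway agonism.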

[2] = qHTS assay for small molecules that induce genotoxicity in human embryonic kidney cells expressing luciferase-tagged ATAD5 (AID 651632); note: nearly all actives have a fitted effect of over 15% in size; note: potency is the fitted concentration of half-maximal effect
In short: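 Reporter cells (HEK293T) express luciferase-tagged ATAD5, a protein that accumulates after DNA damage. Treat 16 hr at 37C/5% CO2, add Amplite, wait 30 min at RT, and read luminescence.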

[3] = qHTS assay for small molecule agonists of the p53 signaling pathway - cell viability (AID 651633; calls by dose curve;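 note: p53RE-bla HCT reporter cells with a stable beta-lactamase p53 reporter; series mostly up to about 83 µM; nearly all actives have a fitted effect of over 30% in size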)
In short: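 Viability counter-read: CellTiter-Glo luminescence (30 min, room temperature) in the same p53RE-bla plates. These plates had been exposed to compounds for 16 h at 37 C.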

[4] = qHTS assay for small molecules that induce genotoxicity in human embryonic kidney cells expressing luciferase-tagged ATAD5 - cell viability (AID 651634; calls by dose curve; note: nearly all actives have a fitted effect of over 25% in size; note: potency is the fitted concentration of half-maximal effect)
In short: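 Seeding of 2,000 HEK293T ATAD5-luciferase cells per well preceded pin-tool compound transfer. Plates sat 15.5 hr at 37C under 5% CO2, then fluorescence was read after 30 min with CellTiter-Fluor.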

[5] = qHTS assay for small molecule disruptors of the mitochondrial membrane potential - cell viability (AID 720634; calls by dose curve;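 note: human HepG2 liver cancer cells; series mostly up to about 83 µM; nearly all actives have a fitted effect of over 20% in size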)
In short: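 Measuring cytotoxicity alongside mitochondrial potential, the screen quantified ATP by luminescence in HepG2 cells after 1 hr compound incubation and a 30 min room-temperature CellTiter-Glo step.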

[6] = qHTS assay for small molecule disruptors of the mitochondrial membrane potential (AID 720635); note: potency is the fitted concentration of half-maximal effect
In short: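 Mitochondrial membrane potential tracked with Mito-MPS dye, red aggregates (ex 540/em 590 nm) against green monomers (ex 490/em 535 nm). Compound treatment 1 hr at 37C, dye 30 min in HepG2.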

[7] = qHTS assay to test for compound auto fluorescence at 590 nm (red) in HepG2 cells (AID 720674)
In short: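 We screened compounds on adherent HepG2 cells, incubating them for an hour at 37 C in 5% CO2 before reading emission at 590 nm under 540 nm excitation; values reflect equivalence to Rose Bengal sodium fluorescence.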

[8] = qHTS assay to test for compound auto fluorescence at 535 nm (green) in HepG2 cells (AID 720675)
[9] = qHTS assay to test for compound auto fluorescence at 460 nm (blue) in HEK293 cells (AID 720678)
In short: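 HEK293 cells (2,000 per well, medium with 10% dialyzed FBS) attached for 4-5 hr at 37C, then received compound and stood overnight at 37C, 5% CO2. Blue fluorescence was read at Ex/Em 405/460 nm and expressed relative to triamterene.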

[10] = qHTS assay to test for compound auto fluorescence at 590 nm (red) in HEK293 cells (AID 720679)
In short: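 HEK293 cells (2,000/well, medium with 10% dialyzed FBS) attached for 4-5 hr at 37C, received 23 nL compound and were incubated overnight at 37C, 5% CO2. Red fluorescence was then read at 540/590nm Ex/Em, referenced to Rose Bengal sodium.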

SMILES: O=S(=O)(Cl)c1c(Cl)cccc1Cl
- Potency [1]: inactive
- Potency [2]: inactive
- Potency [3]: inactive
- Potency [4]: inactive
- outcome [5]: inactive
- Potency [6]: inactive
- outcome [7]: inactive
- outcome [8]: inactive
- Potency [9]: inactive

SMILES: CC(C)c1ccc(C#N)cc1
- Potency [1]: inactive
- Potency [2]: inactive
- Potency [3]: inactive
- Potency [4]: inactive
- outcome [5]: inactive
- Potency [6]: inactive
- outcome [7]: inactive
- outcome [8]: inactive
- Potency [9]: inactive
- outcome [10]: inactive

SMILES: FC(F)(F)C(F)(F)C(F)(F)C(F)(F)CCI
- Potency [1]: inactive
- Potency [2]: inactive
- Potency [3]: inactive
- Potency [4]: inactive
- outcome [5]: inactive
- Potency [6]: inactive
- outcome [7]: inactive
- outcome [8]: inactive
- Potency [9]: inactive
- outcome [10]: inactive

SMILES: CC(C)N=C=NC(C)C
- Potency [1]: inactive
- Potency [2]: inactive
- Potency [3]: inactive
- Potency [4]: inactive
- outcome [5]: inactive
- Potency [6]: inactive
- outcome [7]: inactive
- outcome [8]: inactive
- Potency [9]: inactive
- outcome [10]: inactive

SMILES: Nc1ccc(NC(=O)c2ccc(N)cc2)cc1
- Potency [1]: inactive
- Potency [2]: inactive
- Potency [3]: inactive
- Potency [4]: inactive
- outcome [5]: inactive
- Potency [6]: 1.37 µM (active)
- outcome [7]: inactive
- outcome [8]: inactive
- Potency [9]: inactive
- outcome [10]: inactive

SMILES: CCCCCCC(O)CCOC(C)=O (stereo unspecified)
- Potency [1]: inactive
- Potency [2]: inactive
- Potency [3]: inactive
- Potency [4]: inactive
- outcome [5]: inactive
- outcome [7]: inactive
- outcome [8]: inactive
- Potency [9]: inactive
- outcome [10]: inactive

SMILES: CC[C@H]1OC(=O)[C@H](C)[C@@H](O[C@H]2C[C@@](C)(OC)[C@@H](O)[C@H](C)O2)[C@H](C)[C@@H](O[C@@H]2O[C@H](C)C[C@H](N(C)C)[C@H]2O)[C@](C)(O)C[C@@H](C)C(=O)[C@H](C)[C@@H](O)[C@]1(C)O
- Potency [1]: inactive
- Potency [2]: inactive
- Potency [3]: inactive
- Potency [4]: inactive
- outcome [5]: inactive
- Potency [6]: inactive
- outcome [7]: inactive
- outcome [8]: inactive
- Potency [9]: inactive

SMILES: O=C(NC(Cc1cc(=O)[nH]c2ccccc12)C(=O)O)c1ccc(Cl)cc1 (stereo unspecified)
- Potency [1]: inactive
- Potency [2]: inactive
- Potency [3]: inactive
- Potency [4]: inactive
- outcome [5]: inactive
- outcome [7]: inactive
- outcome [8]: inactive
- Potency [9]: inactive

SMILES: CCCCCCCCCCCCCCCCCC(=O)OCC(CC)CCCC (stereo unspecified)
- Potency [1]: inactive
- Potency [2]: inactive
- Potency [3]: inactive
- Potency [4]: inactive
- outcome [5]: inactive
- Potency [6]: inactive
- outcome [7]: inactive
- outcome [8]: inactive
- Potency [9]: inactive

SMILES: CCCCCCC(O)CCCCCCCCCCC(=O)OC (stereo unspecified)
- Potency [1]: inactive
- Potency [2]: inactive
- Potency [3]: inactive
- Potency [4]: inactive
- outcome [5]: inactive
- Potency [6]: inactive
- outcome [7]: inactive
- outcome [8]: inactive
- Potency [9]: inactive
- outcome [10]: inactive

SMILES: CCOCCC(=O)OCC
- Potency [1]: inactive
- Potency [2]: inactive
- Potency [3]: inactive
- Potency [4]: inactive
- outcome [5]: inactive
- outcome [7]: inactive
- outcome [8]: inactive
- Potency [9]: inactive
- outcome [10]: inactive

SMILES: O=C(NS(=O)(=O)/C=C/c1ccccc1)c1ccc(F)cc1Cl
- Potency [1]: 21.7 µM (active)
- Potency [2]: 15.4 µM (active)
- Potency [3]: inactive
- Potency [4]: inactive
- outcome [5]: inactive
- Potency [6]: 68.6 µM (active)
- outcome [7]: inactive
- outcome [8]: inactive
- Potency [9]: inactive
- outcome [10]: inactive

SMILES: CC(=O)OC(C)C[N+](C)(C)C (stereo unspecified)
- Potency [1]: inactive
- Potency [2]: inactive
- Potency [3]: inactive
- Potency [4]: inactive
- outcome [5]: inactive
- fluorescence, relative to Rose Bengal [7]: 0.553% [at 18.6 µM]
- fluorescence, % of fluorescein control [8]: 0.0253% [at 18.6 µM]
- fluorescence, % of triamterene [9]: -0.423% [at 18.6 µM]
- fluorescence, % of fluorescent control [10]: -0.334% [at 18.6 µM]

SMILES: COc1ccc(C(=O)NCc2ccc(OCCN(C)C)cc2)cc1OC
- Potency [1]: inactive
- Potency [2]: inactive
- Potency [3]: inactive
- Potency [4]: inactive
- outcome [5]: inactive
- Potency [6]: inactive
- outcome [7]: inactive
- outcome [8]: inactive
- Potency [9]: inactive
- outcome [10]: inactive

SMILES: CC(=O)c1ccc[nH]1
- Potency [1]: inactive
- Potency [2]: inactive
- Potency [3]: inactive
- Potency [4]: inactive
- outcome [5]: inactive
- Potency [6]: inactive
- outcome [7]: inactive
- outcome [8]: inactive
- Potency [9]: inactive
- outcome [10]: inactive

SMILES: CCC(C)(C)C(=O)O
- Potency [1]: inactive
- Potency [2]: inactive
- Potency [3]: inactive
- Potency [4]: inactive
- outcome [5]: inactive
- outcome [7]: inactive
- outcome [8]: inactive
- Potency [9]: inactive
- outcome [10]: inactive

SMILES: C1CCCCC1
- Potency [1]: inactive
- Potency [2]: inactive
- Potency [3]: inactive
- Potency [4]: inactive
- outcome [5]: inactive
- Potency [6]: inactive
- outcome [7]: inactive
- outcome [8]: inactive
- Potency [9]: inactive

SMILES: CCCCCCOC(=O)CCCCC
- Potency [1]: inactive
- Potency [2]: inactive
- Potency [3]: inactive
- Potency [4]: inactive
- outcome [5]: inactive
- Potency [6]: inactive
- outcome [7]: inactive
- outcome [8]: inactive
- Potency [9]: inactive
- outcome [10]: inactive

SMILES: Nc1ccc(N=Nc2ccc(N)cc2)cc1
- Potency [1]: inactive
- Potency [2]: 5.44 µM (active)
- Potency [3]: inactive
- Potency [4]: 27.3 µM (active)
- outcome [5]: inactive
- Potency [6]: 6.85 µM (active)
- outcome [7]: inactive
- outcome [8]: inactive
- Potency [9]: inactive
- outcome [10]: inactive

SMILES: O=C(O)CN1C(=O)c2cccc3cccc(c23)C1=O
- Potency [1]: inactive
- Potency [2]: inactive
- Potency [3]: inactive
- Potency [4]: inactive
- outcome [5]: inactive
- outcome [7]: inactive
- outcome [8]: inactive
- Potency [9]: inactive
- outcome [10]: inactive

SMILES: CCC1CCC(CCC(=O)O)C1 (stereo unspecified)
- Potency [1]: inactive
- Potency [2]: inactive
- Potency [3]: inactive
- Potency [4]: inactive
- outcome [5]: inactive
- Potency [6]: inactive
- outcome [7]: inactive
- outcome [8]: inactive
- Potency [9]: inactive

SMILES: COc1ccc(C)cc1
- Potency [1]: inactive
- Potency [2]: inactive
- Potency [3]: inactive
- Potency [4]: inactive
- outcome [5]: inactive
- outcome [7]: inactive
- outcome [8]: inactive
- Potency [9]: inactive

SMILES: CC(O)Cn1cnc2c1c(=O)n(C)c(=O)n2C (stereo unspecified)
- Potency [1]: inactive
- Potency [2]: inactive
- Potency [3]: inactive
- Potency [4]: inactive
- outcome [5]: inactive
- Potency [6]: inactive
- fluorescence, relative to Rose Bengal [7]: -0.388% [at 18.6 µM]
- fluorescence, % of fluorescein control [8]: 0.0515% [at 18.6 µM]
- fluorescence, % of triamterene [9]: -0.0145% [at 18.6 µM]
- fluorescence, % of fluorescent control [10]: 0.0437% [at 18.6 µM]

SMILES: CC(CO)(CO)C(=O)O
- Potency [1]: inactive
- Potency [2]: inactive
- Potency [3]: inactive
- Potency [4]: inactive
- outcome [5]: inactive
- Potency [6]: inactive
- outcome [7]: inactive
- outcome [8]: inactive
- Potency [9]: inactive
- outcome [10]: inactive
